# Experimental data from PubChem BioAssay AID1347417 (National Center for Advancing Translational Sciences (NCATS), 2020).
# Among all 120,000 compounds or so, about 5,300 (4.4%) were called active. Inconclusive results (about 22%) are left out. What follows is part of a selection rich in actives, with near analogues and random picks from the rest. Values without a mark were called inactive. Calls come from the whole dose curve; as a rule, active = well fitted inhibition curve with a large enough effect; inconclusive = small, poorly fitted or top-dose-only effect; inactive = no such curve, though single readings can be large or run the other way.
# Test: qHTS Primary assay for Inhibitors of Plasmodium falciparum Dd2 growth in vitro; note: nearly all actives have a fitted effect of over 65% in size;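 for activity, negative = inhibition: plate controls were DMSO vehicle for no effect and reference drug for full effect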
# Conditions: P. falciparum Dd2 growth, SYBR Green, 72 h; series mostly up to 28.9 µM; activity, negative = inhibition: at the top concentration
# Description: Malaria, a parasitic disease spread to humans through the bite of a Plasmodium infected Anopheles mosquito, continues to be a global health burden affecting millions of people, with an estimated 228 million cases and 405,000 deaths in 2018. Concerns about safety and limitations of current antimalarial treatments strongly emphasize the need to develop new therapeutic options. The scarce number of chemotypes and validated drug targets with efficacy against the liver stage, have hindered development of new antimalarials. To address this, a chemoprophylactic drug discovery effort was conducted through a combined phenotypic high-throughput asexual blood stage and liver stage screen, providing a robust foundation to identify liver-stage active lead chemotypes. Compounds were initially screened against Plasmodium falciparum Dd2 strain parasites using a in vitro SYBRGreen-1 based 72 hr proliferation assay to identify novel chemotypes to advance to liver stage assays. NIH/NCATS Early Translation Branch Assay Submitter (PI): Anton Simeonov Ph.D.
# Malaria-vivax Assay Protocol: PROTOCOL TABLE (as described by Inglese et al., 2007) SEQUENCE No. (e.g., 1, 2, 3, etc.); […] (e.g., Cells, Incubation, Reagent, etc.); VALUE; DESCRIPTION SEQUENCE, Parameter, Description 1; Reagent; 3 uL complete malaria growth medium, 1536 TC treated Black clear bottom plate 2; Controls; 23 nL positive control artesunate (300 nM final) to column 1; Neutral control DMSO to columns 2-4 3; Compound; 23 nL of compounds in dose response concentration (29 uM to 0.5 nM final) 4; Reagent; 5 uL malaria infected red blood cells (2.5% hematocrit final, 0.3% parasitemia 5; Time; 72 hours at 37C (5% O2, 5% CO2, 90% N2; 95% Rh) 6; Reagent; 2 uL lysis buffer/SYBRGreen-1, 25 sec shake immediately following dispense 7; Time; ~16 hours at 37C (5% O2, 5% CO2, 90% N2; 95% Rh) 8; Detector; EnVision (PerkinElmer) bottom read at 485/14nm excitation and 535/25 nm emission NOTES (numbers refer to sequence above): 1; Complete Malaria Growth Media: 1X RPMI-1640 w/L-glutamine, 5.5g/L Albumax II, 367 uM Hypoxanthine, 25 mM HEPES, 0.25% Sodium Bicarbonate, 35 uM Gentamicin sulfate 2; Controls were added using the Kalypsis Pintool (Wako USA) equipped with 1536 pinhead 3; Compounds were added in a 7-point, titration with a high final concentration of 29 uM by Pintool from seven inter-plate titrations of library plates and two DMSO control plates at the beginning and end (see Yasgar et al., 2008). 4; Red blood cells infected with Plasmodium falciparum Dd2 parasites were used. 6; Lysis buffer: 20 mM Tris-HCl, 10 mM EDTA, 0.16% Saponin, 1.6% Triton-X, 10X SYBR Green. REFERENCE: Inglese J, Shamu CE, Guy RK. 2007. Reporting data from high-throughput screening of small-molecule libraries. Nat Chem Biol. doi:10.1038/nchembio0807-438 Yasgar A, Shinn P, Jadhav A, Auld D, Michael S, Zheng W, Austin CP, Inglese J, Simeonov A. 2008. Compound Management for Quantitative High-Throughput Screening. J Lab Autom 13:79-89. doi:10.1016/j.jala.2007.12.004
# Potency is the fitted concentration of half-maximal effect.
SMILES,"activity, negative = inhibition",outcome,Potency
O=C1Nc2ccccc2C12CCN([S+](=O)([O-])c1cccc(C(F)(F)F)c1)C2 (stereo not given),,inactive,
COc1ccc(-c2nccc3c(=O)cc(N(C)c4ccccc4)oc23)cn1,,inactive,
CCOc1ccc(C(=O)/C=C/c2cn(CC(O)CN3CCCCCC3)c3ccccc23)cc1 (stereo not given),,,12.6 µM (active)
COc1cc(Nc2nc(-c3ccc(OC)c(OC)c3)nc3ccccc23)cc(OC)c1,,,8.91 µM (active)
CCCNC(=O)C(NC(=O)c1ccc(OC)cc1)C1CCN(C(=O)c2ccc3c(c2)OCO3)CC1 (stereo not given),,inactive,
Oc1ccccc1CN1C[C@H](O)C[C@H]1c1nc(Cc2ccc(F)cc2Cl)no1,,inactive [at 44.1 µM],
O=C(c1ccco1)N1CCC2(CC1)CC(N(Cc1ccccc1)C1CC1)CCO2 (stereo not given),,,4.47 µM (active)
Cc1ccc(CN2C[C@H]3CN(C(=O)c4ccc5c(c4)OCO5)CCN3C2=O)cc1,,inactive [at 44.1 µM],
CCn1cc(CN2C[C@@H](COC)[C@H](c3nc(COC)no3)C2)cn1,33.5%,,
O=C1Cc2c(-c3ccc(CO)cc3)n[nH]c2CN1CC1CCOCC1,6.98% [at 44.1 µM],,
O=C(O)c1ccc(CSc2nc3cccnc3n2Cc2cccc(F)c2)cc1,-8.45%,,
CCc1cccc(NC(=O)CN2C(=O)NC(c3ccc(Cl)cc3)C3=C2COC3=O)c1 (stereo not given),-19.7%,,
CC(=O)N1CCC(C(=O)NCC(=O)N2CCCCCCNC(=O)CC2c2ccccc2)CC1 (stereo not given),,inactive,
CC(=O)c1ccc(NC(c2ccc(F)cc2)c2nnc(-c3ccccc3)o2)cc1 (stereo not given),3.29%,,
C[C@@H]1CN(C(=O)c2ccc(-c3ccn[nH]3)cc2)CC[C@@]1(O)C1CCOCC1,-4.28%,,
CC(=O)NCCc1ncc(C)n1C1CCCCC1,-23.6%,,
COc1ccc(C(=O)N2CCCOCCNC(=O)CC2)c(OC)n1,5.64%,,
O=C(c1ccccc1F)N1CC(Oc2cccc(-c3nc(-c4ccccc4)no3)c2)C1,36.6% [at 5.79 µM],,
Cc1nn2c(c1-c1ccccc1N1CCCC1)N(C(=O)c1ccn(C)n1)CCC2,,inactive [at 44.1 µM],
COc1ccc(-c2cnc3n2CC(C(=O)NCCCN2CCCC2=O)CC3)cc1 (stereo not given),-11.1%,,
Cc1nc([C@@H]2CN(C(=O)CCCc3nc4ccccc4s3)C[C@H]2C(N)=O)n[nH]1,-8.7%,,
CCOc1ccc(C(=O)N2CCCN(C(=O)C3CC3)c3ccccc32)cc1,,inactive; activator; fitted 1.7783 uM,
CCc1cccc(NC(=O)N2CCC(c3noc(COc4ccc(F)cc4)n3)CC2)c1,-6.5%,,
Cn1nnnc1SCCCNCc1ccc(Cl)cc1,-18.1%,,
COc1ccc(Cl)cc1NC(=O)CSc1nc2ccccc2c2nc(-c3ccccc3)nn12,107%,,

SMILES,"activity, negative = inhibition",outcome,Potency
COc1ccccc1CN1CCC(CNC(=O)c2cnn(-c3cccc(Cl)c3)c2C2CCN(C(=O)OC(C)(C)C)CC2)CC1,,,1.41 µM (active)
O=C(COc1ccc(F)cc1)N1CCC2(CC1)NCCc1c2[nH]c2ccccc12,,,10 µM (active)
CC(C)(C)C(=O)N1CCC(c2nn(-c3ccc(F)cc3)c(=O)[nH]2)CC1,,inactive [at 44.1 µM],
CN1CC2(CCN(Cc3cn[nH]c3-c3ccccc3)CC2)CC1C(=O)N1CCOCC1 (stereo not given),-19.7%,,
COCCNC(=O)[C@@H]1C[C@@H](O)CN1C1CCN(C(=O)CCc2ccccc2)CC1,21.1%,,
COc1ccccc1CNC(=O)c1ccc(-n2c(C)cc3c2CCCC3)cc1,,,11.2 µM (active)
COCCN1C(=O)CC[C@]2(C(=O)NCc3cccs3)CCCC[C@@H]12,-7.18%,,
Cc1nc2ncccn2c1C(=O)N[C@@H]1CCOC[C@H]1Oc1ccccn1,-3.97%,,
COC[C@@H]1CN(S(=O)(=O)c2cccc(F)c2)C[C@H]1c1ccncc1,2.93%,,
COc1cccc(CCC(=O)N2CCCC2c2nc(C3CCOCC3)no2)c1 (stereo not given),-2.39%,,
C=CCNC(=O)N1CCC(C2CCN(Cc3cccc(F)c3F)CC2)C1 (stereo not given),-5.92%,,
O=C1COc2ccc(-c3cncnc3)nc2CN1Cc1ccc(F)cc1,,inactive,
COc1ccc(-c2cc(-c3cccc4[nH]ncc34)cn3cncc23)cn1,,,3.98 µM (active)
COc1ccc(CN2CCC3(Cc4ccccc4CNC3=O)C2)cc1OC (stereo not given),-18.3%,,
O=C(NCC1(COc2ccc(C(F)(F)F)cn2)C[C@@H](O)[C@@H](O)C1)c1ccc(F)cc1 (stereo not given in full),-12.3%,,
COc1ccc2c(CNCCc3ccccc3C)c(C(=O)O)n(Cc3ccccc3C)c2c1,54.4% [at 5.79 µM],,
CCOC(=O)c1[nH]c(C)c(CCC(=O)N2CCN(c3ccccc3)CC2)c1C,,,3.98 µM (active)
COCCN1CCC(N2CCN(C(=O)c3cc(F)cc(F)c3)CC2)C1=O (stereo not given),5.06%,,
CCN(CC)CCNC(=O)CN1N=C(c2ccc(OC)cc2)CCC1=O,11%,,
CC(C)CCN(C(=O)Nc1ccc(Cl)c(Cl)c1)C(C)c1cccs1 (stereo not given),,,10 µM (active)
O=c1cc(N2CCOCC2)cnn1Cc1cc(C(F)(F)F)ccc1F,-13.2%,,
Cc1cccc(C(=O)NCCC2CCN(C(=O)Nc3ccc(F)cc3F)CC2)c1,-17.7%,,
CN(C)c1ccc(C(CNS(=O)(=O)c2cc(F)ccc2F)N2CCOCC2)cc1 (stereo not given),-17.8%,,
O=[S+]([O-])(c1ccccc1)N1CC2(CCCCN2Cc2cccnc2)Cc2ccccc21 (stereo not given),,,8.91 µM (active)
Cc1ccc2c(c1)N1C(=O)OC[C@@H]1CCN(C(=O)Nc1ccccc1)C2,-6.37% [at 44.1 µM],,
